TNAP act DEA: activates human TNAP at intermediate phosphate acceptor concentration | P05186 | purified TNAP, CDP-star luminescence, 100 mM DEA, 30 min; active compounds read high; scale: 0 levamisole-inhibited, 1 vehicle-only enzyme | activation factor at 20 µM | 64,000 tested, under 10 active;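 active means activation factor of at least 2 at 20 µM, relative to controls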
Cav3 T inh: human Cav3.2 channel inhibition, primary screen; B-score at 10 µM; 100,000 tested, 4% active; Cav3.2-expressing cells, Fluo-4 calcium fluorescence FDSS; active compounds read low; AID 449739;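 active means single-dose well whose peak fluorescence ratio is a statistical outlier from its plate by either plate-standardised score or position-corrected B-score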
hDAT+cocaine: changed human dopamine transporter uptake under cocaine IC80. AID 449768. LLC-PK1 hDAT cells, [14C]-dopamine uptake with cocaine IC80; actives deviate in either direction. 110,000 tested, 1.3% active. B-score at 10 µM;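 active means Z score or B-score, a plate-position-corrected score, falls beyond the plate's 99.7% confidence bounds, in either direction; inactive means both scores lie inside the 99.7% bounds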
Target sequence (Q01959 whole entry, looked up): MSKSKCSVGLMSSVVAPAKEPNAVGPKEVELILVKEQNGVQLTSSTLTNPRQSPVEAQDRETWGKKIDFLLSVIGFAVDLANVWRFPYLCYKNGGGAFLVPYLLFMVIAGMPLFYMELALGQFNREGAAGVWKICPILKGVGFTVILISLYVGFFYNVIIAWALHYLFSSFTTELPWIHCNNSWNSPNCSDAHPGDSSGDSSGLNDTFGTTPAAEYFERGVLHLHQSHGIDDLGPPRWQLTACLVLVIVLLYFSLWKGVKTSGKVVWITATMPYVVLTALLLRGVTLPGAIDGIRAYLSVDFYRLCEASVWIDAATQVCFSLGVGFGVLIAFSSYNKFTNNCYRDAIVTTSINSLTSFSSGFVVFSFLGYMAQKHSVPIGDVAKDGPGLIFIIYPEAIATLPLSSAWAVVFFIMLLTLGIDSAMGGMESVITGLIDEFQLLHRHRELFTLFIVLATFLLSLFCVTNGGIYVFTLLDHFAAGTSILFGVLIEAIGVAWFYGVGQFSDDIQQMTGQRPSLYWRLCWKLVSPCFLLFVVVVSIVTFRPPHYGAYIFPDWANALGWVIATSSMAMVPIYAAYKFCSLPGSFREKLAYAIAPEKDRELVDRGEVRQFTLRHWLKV
PostGolgi yeast: growth inhibition of a yeast mutant, post-Golgi transport screen; 98,000 tested, 0.9% active; inhibition, % at 10 µM; post-Golgi transport phenotypic cell assay;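 further: yeast cells grown in 1536-well plates; yeast grown about 18 h at 30C before absorbance read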
PostGolgi ctrl: yeast control strain growth, post-Golgi counter-screen | efflux-deficient yeast background strain, growth absorbance A615, 16 h | inhibition, % at 10 µM | 98,000 tested, 5% active | AID 738
Smad3 inh: Smad3 (human) transcription factor binding inhibition; TR-FRET Smad3/Dy647-FoxH1 peptide binding, europium anti-His; inhibition, % at 25 µM; 88,000 tested, 0.29% active; AID 630;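 active means compounds that reduce the energy-transfer binding signal between the protein and its labelled peptide by more than half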
A number is an active result; i = inactive; nt = not tested or not shown. Hits are enriched below; roughly 8.7% of the tested compounds scored in any of these assays. Unless noted, no stated cut-off is given here; in the data, active means inhibition above about 30%; inactive means the rest.

SMILES	TNAP act DEA	Cav3 T inh	hDAT+cocaine	PostGolgi yeast	PostGolgi ctrl	Smad3 inh
c1ccc(-c2ccc(-c3cnc4n3CCCCC4)cc2)cc1	nt	i	i	81	i	i
CCC(Oc1ccccc1)C(=O)Nc1ccccc1OC (configuration not stated)	i	i	i	i	31	i
Cc1ccc(CC(=O)Nc2nc3c(s2)CCCC3)cc1	nt	-5.2	i	i	i	i
Cc1nc2ccccn2c1/C(O)=C1\C(=O)C(=O)N(CCCN(C)C)C1c1ccc(Cl)cc1 (configuration not stated)	i	nt	nt	nt	nt	i
CCOc1ccccc1N1CCN(C(=O)Nc2cccc(Cl)c2)CC1	i	-6.1	i	i	i	i
Cc1onc(-c2ccccc2Cl)c1C(=O)NCc1ccc2c(c1)cc(C)n2C	i	-5.97	i	nt	nt	i
O=C(Nc1ccccc1)N1CC=C(c2ccc(F)cc2)CC1	i	-4.6	i	i	i	i
O=C(Cc1ccc(S(=O)(=O)N2CCCC2)s1)Nc1nc2c(s1)CCCC2	i	-3.8	i	i	i	i
Cc1ccc2c(CC(=O)Nc3nc(C)cs3)coc2c1	i	-6.8	i	i	i	i
O=C(CSc1ccc(Cl)cc1Cl)N1CCC(c2nc3ccccc3s2)CC1	nt	i	i	i	38	nt
CC(=O)Nc1cccc(N2CCCC2=O)c1	i	i	i	i	i	i
CC1CC(C)(C)CC2(C1)NC(=O)N(CC(=O)NCC(c1ccco1)N1CCCCC1)C2=O (configuration not stated)	i	i	i	i	i	i
CCOC(=O)C(NC(=O)Nc1ncccn1)(Oc1ccccc1)C(F)(F)F (configuration not stated)	i	i	i	i	32	i
CC(=O)Nc1ccc(N2C(=O)CC(N3CC(C)OC(C)C3)C2=O)cc1 (configuration not stated)	i	i	i	i	i	i
CCc1nc(SCC(=O)N2CCc3ccccc32)c2oc3ccccc3c2n1	i	nt	nt	nt	nt	i
CCC(O)CNc1nc(-n2nc(C)cc2C)nc2sc3c(c12)CCCC3 (configuration not stated)	i	nt	nt	nt	nt	i
Cc1cc(N2CCN(c3ccccc3)CC2)nc(N)n1	nt	i	i	nt	nt	i
COc1ccc(NCc2n[nH]c(=O)c3ccccc23)cc1	nt	i	i	i	32	i
CSc1nc(N2CCOCC2)c2c3c(sc2n1)CCC3	i	i	i	i	i	i
O=C(NCCCN1CCCCCC1)C1CC(=O)N(CCc2ccccc2)C1 (configuration not stated)	i	i	i	i	i	60
CC(C)(C)NC(=O)C(c1ccco1)N(C(=O)Cn1nnc(-c2ccc(F)cc2)n1)c1ccccc1F (configuration not stated)	i	-5	i	76	79	i
O=C(NCc1ccccc1)C12CN(Cc3ccccc3)CC1C(c1cccc([N+](=O)[O-])c1)=NO2 (configuration not stated)	nt	-3.4	i	i	i	nt
O=C(NCc1ccc(OC(F)(F)F)cc1)C12CN(Cc3ccccc3)CC1C(c1cccc([N+](=O)[O-])c1)=NO2 (configuration not stated)	nt	-3.8	i	i	i	nt
Cc1cc(=O)oc2cc(NC(=O)CCC(=O)O)ccc12	nt	i	i	i	i	nt
Cc1onc(-c2ccccc2Cl)c1C(=O)N/N=C(\N)COc1ccc(Cl)cc1	nt	nt	nt	i	i	nt
SMILES	TNAP act DEA	Cav3 T inh	hDAT+cocaine	PostGolgi yeast	PostGolgi ctrl	Smad3 inh
CCc1ccc(/C=N/Nc2nn[nH]n2)cc1	nt	i	i	nt	nt	i
C=C(C)Cn1c(SCC)nc2ccccc2c1=O	i	i	i	i	44.3	i
Cc1ccc(C(C)C)c(OCCCN2CC(C)OC(C)C2)c1 (configuration not stated)	i	i	i	83	i	i
N#Cc1ccc(CSc2nnc(-c3cccc(S(=O)(=O)N4CCCCC4)c3)o2)cc1	i	-7.5	i	i	i	i
Cc1cc(C)n(CC(O)Cn2c3ccc(Br)cc3c3cc(Br)ccc32)c(=O)n1 (configuration not stated)	nt	i	i	99.3	103.5	i
COc1ccc(NC(=O)CSc2ccc3c(c2)OCCO3)cc1OC	nt	i	i	i	i	i
COc1ccc(OC(C)C(=O)N2CC(C)OC(C)C2)cc1 (configuration not stated)	i	i	i	i	i	i
C[C@H](NC(=O)c1ccc(Cl)c(Cl)c1)c1ccc(-c2ccccc2)cc1	nt	nt	nt	nt	nt	i
COC(=O)C1C2C=CC3(CN(CCc4ccccc4)C(=O)C13)O2 (configuration not stated)	nt	i	i	nt	nt	i
CCN(CC)S(=O)(=O)c1cccc(S(=O)(=O)N2CCCCC2)c1	nt	i	i	i	i	nt
Cc1ccc(S(=O)(=O)N2CCCC2C(=O)n2nc(C)cc2C)cc1 (configuration not stated)	i	nt	nt	i	i	i
Cc1ccc(NC2=CC(=O)CC(C)(C)C2)cc1C	i	i	i	i	i	i
C/C(=N\NC(=O)C1CCCN(S(=O)(=O)c2ccccc2)C1)c1cccnc1 (configuration not stated)	nt	i	2.4	i	i	nt
COc1ccc(NC(=O)C2C3C=CC(C3)C2C(=O)NCc2ccco2)cc1 (configuration not stated)	i	i	i	i	i	i
